Results from the supplement of paper PMC13380429.

System: Vero E6 infected with SARS-CoV-2
Experiment: inhibition of SARS-CoV-2 cytopathic effect; higher = more antiviral protection, active = above 15
Details: 48 h

Measured: inhibition of SARS-CoV-2 cytopathic effect

CCc1c2c(nc3ccc(OC(=O)N4CCC(N5CCCCC5)CC4)cc13)-c1cc3c(c(=O)n1C2)COC(=O)[C@]3(O)CC [irinotecan]
inactive: 1 nM -2.2% | 8.33 nM 1.89% | 100 nM 1.85% | 833.33 nM 1.56% | 10000 nM -0.23%

CC(=O)Oc1cc2c(s1)CCN(C(C(=O)C1CC1)c1ccccc1F)C2 (stereo not given) [prasugrel]
inactive: 1 nM 2.32% | 8.33 nM 1.62% | 100 nM 0.43% | 833.33 nM 2.1% | 10000 nM -0.82%

Cc1cc(C)c2nc(-c3ccccn3)cc(C(=O)Nc3ccc(S(=O)(=O)Nc4onc(C)c4C)cc3)c2c1
inactive: 1 nM -1.1% | 8.33 nM 1.15% | 100 nM -0.62% | 833.33 nM -9.3% | 10000 nM -3.05%

CC(C)[C@H]1CC[C@H](C(=O)N[C@H](Cc2ccccc2)C(=O)O)CC1 [nateglinide]
inactive: 1 nM 0.56% | 8.33 nM 2.28% | 100 nM 0.38% | 833.33 nM 1.09% | 10000 nM 1.33%

O=C1CN(/N=C/c2ccc(-c3ccc([N+](=O)[O-])cc3)o2)C(=O)N1 [dantrolene]
inactive: 1 nM -2.23% | 8.33 nM 0.6% | 100 nM -1.1% | 833.33 nM -0.88% | 10000 nM 1.97%

CCCCC1=NC2(CCCC2)C(=O)N1Cc1ccc(-c2ccccc2-c2nnn[nH]2)cc1 [irbesartan]
inactive: 1 nM -1.49% | 8.33 nM -0.93% | 100 nM 0.89% | 833.33 nM 1.9% | 10000 nM 0.85%
